Screening results deposited in PubChem BioAssay by The Scripps Research Institute Molecular Screening Center.
ABHD5-PLIN5 inh = inhibitors of human ABHD5-perilipin-5 interaction. Q00G26+Q8WTS1. Split G. princeps luciferase complementation, luminescence, 4 h. inhibition, % at 4 µM. hit rate 0.78% among 360,000;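 active = inhibition above the mean inhibition across every tested compound plus 3 SD, cut at about 22% in these data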;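 note: 0% = DMSO only wells and the 100% control is not disclosed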
LEDGF integ inh = blocks HIV-1 LEDGF/p75-dependent DNA integration. TR-FRET IN-LEDGF/p75 DNA integration, Eu/Cy5. inhibition, % at 3.7 µM. hit rate 0.64% among 370,000;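 active = inhibition above the screen-wide mean plus 3 SD, cut at about 13% in these data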;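 note: signal is the Cy5 over europium emission ratio at 671 and 618 nm; 0% = plate median of compound wells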
PRMT1 FP inh = inhibitors of human PRMT1 | Q99873 | AID 652257 | inhibition, % at 2.79 µM | hit rate 1.3% among 370,000 | recombinant PRMT1, activity-based probe fluorescence polarization;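 active = inhibition above about 21% made by adding two undisclosed values, limit read from the data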
rCAG binder = binds r(CAG) RNA repeats; hit rate 1.3% among 370,000; inhibition, % at 3 µM; r(CAG) RNA repeat, TO-PRO-1 dye displacement fluorescence;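 active = inhibition above the plate cutoff, the mean of all test compounds on that plate plus 3 SD, cut at about 35% in these data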;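 note: 0% = DMSO alone and 100% = 100 µM mitoxantrone as full dye displacement; higher means more dye released from RNA so lower well fluorescence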
MBD2 inh = blocks human MBD2 binding to methylated DNA; hit rate 0.31% among 370,000; inhibition, % at 4.4 µM; TR-FRET, MBD2 binding to methylated oligonucleotide; Q9UBB5; in the data active = inhibition above about 13%
UHRF1 binding = human UHRF1 methylated DNA binding inhibitors; Q96T88; UHRF1 binding to methylated oligo, TR-FRET; inhibition, % at 4.4 µM; hit rate 0.75% among 370,000; AID 687016; in the data active = inhibition above about 21%;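 note: UHRF1 SRA domain binding a hemimethylated CpG hairpin DNA probe; 0% = median of test compound wells and 100% = reference inhibitor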
PRMT1 inh conf = PRMT1 (human) inhibition, FP confirmation | hit rate 42% among 3,300 | shares compounds with PRMT1 FP inh | inhibition, % at 2.79 µM | AID 687036 | recombinant His-PRMT1, activity-based probe fluorescence polarization;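 active = mean inhibition across replicates above the hit cutoff derived for the earlier primary screen, cut at about 22% in these data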
An asterisk follows results filed as active. Shown are actives, neighbours in structure and some others; about 4.1% of the full set was active somewhere.

Screening O=C1CC(Sc2ncccn2)C(=O)N1c1ccccc1C(F)(F)F (centres undefined) returned ABHD5-PLIN5 inh 0, LEDGF integ inh -4, PRMT1 FP inh 51*, rCAG binder 3, MBD2 inh 5, UHRF1 binding 4 and PRMT1 inh conf 6.
For C#CCNC(=O)C[C@H]1C[C@@]2(C(=O)OC)C(=C[C@H](C(C)(C)C)O[C@@H]2C)N(Cc2ccc3c(c2)OCO3)C1=O the results were LEDGF integ inh -2, PRMT1 FP inh -1, rCAG binder 1, MBD2 inh 0 and UHRF1 binding -1.
Screening COc1ccc(C(=O)Cn2c(NCCCO)nc3ccccc32)cc1OC returned ABHD5-PLIN5 inh 0, LEDGF integ inh 0, PRMT1 FP inh 48*, rCAG binder -5, MBD2 inh -2, UHRF1 binding 0 and PRMT1 inh conf 6.
For CCOC(=O)N1C(=O)C[C@](Sc2ccc(OC)cc2)(C(=O)N2CCN(c3ncccn3)CC2)[C@H]1c1ccc(OC)cc1 the results were LEDGF integ inh -1, PRMT1 FP inh 41*, rCAG binder 10, MBD2 inh 2, UHRF1 binding 0 and PRMT1 inh conf 33*.
`S=c1[nH]c(-c2ccccc2)cn1/N=C/c1cccs1` gave ABHD5-PLIN5 inh -7, LEDGF integ inh -5, PRMT1 FP inh 45*, rCAG binder 5, MBD2 inh 5, UHRF1 binding 3 and PRMT1 inh conf 22*.
Screening COc1ccc(CN2CN3Cc4ccc(C)cc4C3CS2(=O)=O)cc1 (centres undefined) returned LEDGF integ inh 0, PRMT1 FP inh 2, rCAG binder 6, MBD2 inh 3 and UHRF1 binding -2.
For O=C(C(=O)N1CCN(S(=O)(=O)c2ccc(Cl)cc2)CC1)c1cccc(C(F)(F)F)c1 the results were LEDGF integ inh -3, PRMT1 FP inh 2, rCAG binder 1, MBD2 inh 7 and UHRF1 binding 2.
`NC(=O)c1c(N)sc2c1CCCC2` gave ABHD5-PLIN5 inh -2, LEDGF integ inh 4, PRMT1 FP inh 41*, rCAG binder 19, MBD2 inh 5, UHRF1 binding -2 and PRMT1 inh conf 29*.
CCCCCCCCN1C(=O)[C@@H](CC(=O)NCCC(C)C)C[C@@]2(C(=O)OC)C1=C[C@H](C(C)(C)C)O[C@@H]2C was read as LEDGF integ inh -4, PRMT1 FP inh 1, rCAG binder 0, MBD2 inh -2 and UHRF1 binding -3.
Screening CN(CC(=O)Nc1ccccc1C(F)(F)F)Cc1c(O)ccc2ccccc12 returned ABHD5-PLIN5 inh 10, LEDGF integ inh 2, PRMT1 FP inh 17, rCAG binder 7, MBD2 inh -6 and UHRF1 binding -1.
Screening CC(=O)OC(C(=O)Nc1nccs1)c1ccccc1 (centres undefined) returned ABHD5-PLIN5 inh 1, LEDGF integ inh 2, PRMT1 FP inh 0, rCAG binder 0, MBD2 inh 2 and UHRF1 binding 5.
`C[C@@H]1O[C@@H](OC[C@H]2O[C@@H](Oc3c(-c4ccc(O)c(O)c4)oc4cc(O)cc(O)c4c3=O)[C@H](O)[C@@H](O)[C@@H]2O)[C@H](O)[C@H](O)[C@H]1O` gave ABHD5-PLIN5 inh 0, LEDGF integ inh 5, PRMT1 FP inh 5, rCAG binder 2, MBD2 inh -2 and UHRF1 binding -1.
Screening CCOc1ccc(N=c2scc(-c3ccc(OC)cc3)n2CCO)cc1 returned ABHD5-PLIN5 inh 0, LEDGF integ inh 0, PRMT1 FP inh 26*, rCAG binder -7, MBD2 inh 1, UHRF1 binding 1 and PRMT1 inh conf -1.
For OCCn1c(-c2ccc3c(c2)OCO3)csc1=Nc1ccccc1 the results were ABHD5-PLIN5 inh -8, LEDGF integ inh -1, PRMT1 FP inh 32*, rCAG binder -1, MBD2 inh 0, UHRF1 binding 0 and PRMT1 inh conf 1.
`O=C(NCCc1ccc(F)cc1)c1cc2ccccn2n1` gave LEDGF integ inh 1, PRMT1 FP inh -8, rCAG binder 2, MBD2 inh -7 and UHRF1 binding 1.
Screening c1ccc2c(c1)[nH]c1nc(SCCN3CCOCC3)nnc12 returned ABHD5-PLIN5 inh -2, LEDGF integ inh -1, PRMT1 FP inh 30*, rCAG binder 2, MBD2 inh -2, UHRF1 binding -5 and PRMT1 inh conf 3.
For COc1ccc(S[C@]2(C(=O)N3CCOCC3)CC(=O)N(C(=O)C3CC3)[C@@H]2c2ccc(OC)cc2)cc1 the results were LEDGF integ inh -4, PRMT1 FP inh 36*, rCAG binder 4, MBD2 inh -1, UHRF1 binding 0 and PRMT1 inh conf 27*.
For COc1ccc(C(C(=O)N(C)C2CCCC2)N(Cc2ccc(F)cc2)C(=O)c2ncn[nH]2)cc1OC (centres undefined) the results were LEDGF integ inh -3, PRMT1 FP inh 5, rCAG binder 4, MBD2 inh 2 and UHRF1 binding 1.
`Cc1cc2nc(-c3ccc(SCc4ccc(C(=O)O)cc4)nc3)[nH]c2cc1C` gave ABHD5-PLIN5 inh -6, LEDGF integ inh 1, PRMT1 FP inh 26*, rCAG binder 22, MBD2 inh 0, UHRF1 binding 1 and PRMT1 inh conf 22*.
Screening COc1ccc(C(CNC(=O)c2ccc(S(=O)(=O)Nc3ccc(F)cc3)cc2)N(C)C)cc1 (centres undefined) returned ABHD5-PLIN5 inh 7, LEDGF integ inh 2, PRMT1 FP inh -2, rCAG binder 0, MBD2 inh -4 and UHRF1 binding -3.
For S=C(Nc1ccccc1Cl)OCCN1CCCC12CCC(c1ccccc1)CC2 (centres undefined) the results were LEDGF integ inh -2, PRMT1 FP inh 57*, MBD2 inh 4, UHRF1 binding -1 and PRMT1 inh conf 41*.
O=C(Nc1ccc(Br)cc1)OC1CC2CC1[C@H]1CCCCN1C2 (some centres undefined) was read as LEDGF integ inh -1, PRMT1 FP inh -3, rCAG binder 5, MBD2 inh 1 and UHRF1 binding 1.
`CCOC(=O)c1c(C)nc(SCC(N)=O)c(C#N)c1-c1ccccc1` gave ABHD5-PLIN5 inh 1, LEDGF integ inh 4, PRMT1 FP inh 35*, rCAG binder -1, MBD2 inh -2, UHRF1 binding 0 and PRMT1 inh conf -5.
For Cc1cc2cc3c(cc2n2c(SCC(=O)Nc4nc(-c5ccccc5)cs4)nnc12)OCO3 the results were LEDGF integ inh 0, PRMT1 FP inh 4, MBD2 inh -3 and UHRF1 binding 3.
For CCCC1C2CN(C(C)C)CC=C2C(C#N)=C(N)C1(C#N)C#N (centres undefined) the results were ABHD5-PLIN5 inh 3, LEDGF integ inh -2, PRMT1 FP inh 70*, rCAG binder -31, MBD2 inh -10, UHRF1 binding -8 and PRMT1 inh conf 22*.
For COc1ccc(C2c3sc(=O)[nH]c3SCC2C(N)=O)cc1 (centres undefined) the results were ABHD5-PLIN5 inh -10, LEDGF integ inh -2, PRMT1 FP inh 9, rCAG binder 1, MBD2 inh -5 and UHRF1 binding -3.
For O=C(O)CCCCN1C(=O)/C(=C\c2ccc(OCc3ccccc3)c(OCc3ccccc3)c2)SC1=S the results were ABHD5-PLIN5 inh 4, LEDGF integ inh -4, PRMT1 FP inh 0, rCAG binder 6, MBD2 inh -2 and UHRF1 binding 3.
